Laboratory results from paper PMC13494018.
Unmarked numbers belong to inactive results. No rule for the calls is given here.

Target: VTCN1, Q7Z7D3
Sequence (Q7Z7D3 whole entry): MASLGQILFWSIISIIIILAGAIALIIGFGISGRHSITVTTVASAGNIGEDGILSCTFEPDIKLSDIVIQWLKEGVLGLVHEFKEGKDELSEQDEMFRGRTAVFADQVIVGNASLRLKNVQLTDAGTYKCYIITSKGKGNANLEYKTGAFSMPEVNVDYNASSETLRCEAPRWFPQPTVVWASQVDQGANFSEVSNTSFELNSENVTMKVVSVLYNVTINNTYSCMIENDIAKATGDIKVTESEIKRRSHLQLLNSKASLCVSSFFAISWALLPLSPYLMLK

B1: design_597_f3dcd2b3-c7aa-4b15-88bc-bbb8d01a18cd_2462_dldesign_0_cycle1_af2pred (protein)
chain: DPLREAAKAAVEAMGKAAKEVGLTKEASELAGLVHEALSAAKAGIHAKEILKEAAEAAKKAAEEYPEAKELFEKVAKEVEKMEKLV
  binding in a display sort: not found

B2: design_598_15ab41e9-cad4-4381-8935-81f74b313fe8_88_dldesign_0_cycle1_af2pred (protein)
chain: GSAKELAEKLRYVNRKIKEAGELAKELEKAGYPEEAKKLRELAQKARDALMAGDLDAAYKAAKELEEKIKEAKKKLEA
  binding in a display sort: not found

B3: design_597_f3dcd2b3-c7aa-4b15-88bc-bbb8d01a18cd_1120_dldesign_0_cycle1_af2pred (protein)
chain: MLAKIARIIADITTATAKLLRKTGPKFVKLTKVLAVLADIIGDLALKTGKEEDIKAGGYALAAAERARHAAEAAE
  binding in a display sort: not found

B4: design_597_f3dcd2b3-c7aa-4b15-88bc-bbb8d01a18cd_1341_dldesign_0_cycle1_af2pred (protein)
chain: AAAVEAAKAEITKLAAELSAKAFEAKAAASVFPEYKPVYELYKEAAEKAKEGLVLLKALGEKALEEAKKLAEEAKKLAKEGDELEKKL
  binding in a display sort: not found

B5: design_598_15ab41e9-cad4-4381-8935-81f74b313fe8_121_dldesign_0_cycle1_af2pred (protein)
chain: MMEKKKKEAEIKRDAAIEQAKTIVEANKDKPFEEILEKVEKSVERFKESIEKIDPEIGKEEGEKARKESEEIVKKASEA
  binding in a display sort: not found

B6: design_598_15ab41e9-cad4-4381-8935-81f74b313fe8_148_dldesign_0_cycle1_af2pred (protein)
chain: MAEEAKKTSDAIREMVKIAKEAGKEVAGSPEAQKKIAAARDKAMDAVAAGEDPEEQLKKAKEEIEAVVAEEKA
  binding in a display sort: not found

B7: design_597_f3dcd2b3-c7aa-4b15-88bc-bbb8d01a18cd_1746_dldesign_0_cycle1_af2pred (protein)
chain: SLKTKALAEAGRAIALSDSVISALPDSELAKKAKEIKKKAEEAMEKAEKGEKLEEALKEAKKLKEEAKKLRKEAEKEKKA
  binding in a display sort: not found

B8: design_597_f3dcd2b3-c7aa-4b15-88bc-bbb8d01a18cd_2142_dldesign_0_cycle1_af2pred (protein)
chain: AAAAAAAEAARAEAAKAFTEAIDLAYSDPKYIPILEKTSEDSAATFIAAGKLSGKTAEWTAKGELIKKTSERIIKDIKK
  binding in a display sort: not found

B9: design_597_f3dcd2b3-c7aa-4b15-88bc-bbb8d01a18cd_1765_dldesign_0_cycle1_af2pred (protein)
chain: SMEEEKKKKEAEKARKEAEKAIEEIKKNPENKELQTEALAKAYEAKAIDKEVGKEAIKKVREAIKEARKKL
  binding in a display sort: not found

B10: design_597_f3dcd2b3-c7aa-4b15-88bc-bbb8d01a18cd_2012_dldesign_0_cycle1_af2pred (protein)
chain: AEAKKEAAKLSEEAAELAAEAWLKAKKAKPEEAEKYKKAAEYFKEAIKILQAGEDLEKAKALYEKGKALYEEA
  binding in a display sort: not found

B11: design_597_f3dcd2b3-c7aa-4b15-88bc-bbb8d01a18cd_2475_dldesign_0_cycle1_af2pred (protein)
chain: MTPLEESAAKAQEAREEAAEKEQKGKLLAEKGNYKEGAKEYKKGAEELKKAAKFAEEAGDKEAAERLKKRAERLEKLAKEYEKKAK
  binding in a display sort: not found

B12: design_597_f3dcd2b3-c7aa-4b15-88bc-bbb8d01a18cd_2332_dldesign_0_cycle1_af2pred (protein)
chain: SVVEEVKEEAKKAIEEGKKGDAGTAAALGYEAKALAEQKAKLYPEEAEELKKIAEEVKKEAKEIAEKKLKEKKAA
  binding in a display sort: not found

B13: design_597_f3dcd2b3-c7aa-4b15-88bc-bbb8d01a18cd_2474_dldesign_0_cycle1_af2pred (protein)
chain: MKADEEAAKKAAAARDTAFDKIAAGEDPQAAYDAAKAEMKKIAEEYGVSPETKEKIEKGIKALERFAAAAAKAAA
  binding in a display sort: not found

B14: design_597_f3dcd2b3-c7aa-4b15-88bc-bbb8d01a18cd_1719_dldesign_0_cycle1_af2pred (protein)
chain: LEKNVKKAIEAAKKAIEAGKKAKEAGLEELAKEAIEKAKKAIEAAAKDKASGGETAKETANAAQEARQAKSEAESAIKKK
  binding in a display sort: not found

B15: design_597_f3dcd2b3-c7aa-4b15-88bc-bbb8d01a18cd_1782_dldesign_0_cycle1_af2pred (protein)
chain: MEEVKKKVAEAVQAGYRAAATLSKEEGKKLREETKELAKKLTELVKKSEELAGDPEKAKALADEATKIAEKAKEEYEKIDKA
  binding in a display sort: not found

B16: design_597_f3dcd2b3-c7aa-4b15-88bc-bbb8d01a18cd_1026_dldesign_0_cycle1_af2pred (protein)
chain: MEVVEKMAEEIAKAAEEAGDKVTAALARAVAARAKKEKEISPEEAVKRLGEDAKFMAEDNGNEELAKKIKEIAEKALKEV
  binding in a display sort: not found

B17: design_597_f3dcd2b3-c7aa-4b15-88bc-bbb8d01a18cd_2381_dldesign_0_cycle1_af2pred (protein)
chain: AAAEAAAAAAKAAAKAEAAKHLEKAFDLIADGGTVEEVEKEAEKAIEYAAKADEKYKKLAERTAKRIIENAKIAAKREEEN
  binding in a display sort: not found

B18: design_598_15ab41e9-cad4-4381-8935-81f74b313fe8_13_dldesign_0_cycle1_af2pred (protein)
chain: AEKSREEGVKKAEEAAKLAKEAGLEEKAKKIKEAAKKAAKTGTDEDLKELSKTALEAAKLADPEKGAKISELRVEAAGYFELARIQ
  binding in a display sort: not found

B19: design_597_f3dcd2b3-c7aa-4b15-88bc-bbb8d01a18cd_1306_dldesign_0_cycle1_af2pred (protein)
chain: GKMKEDEEKLKEIEKEAKKAIEEAKKLAKEDPKKGAEYAKKASKEITERGTELGKTMSPEVRKKLAEVVQKAREELTEIAFKAR
  binding in a display sort: not found

B20: design_597_f3dcd2b3-c7aa-4b15-88bc-bbb8d01a18cd_1586_dldesign_0_cycle1_af2pred (protein)
chain: AAAIEKAKAAVEELLKAAEEALKLAEKDPSYAKYAEEVKKKINKVAKELKEALLADPSVANKLQEARQIATEAEATAKIKK
  binding in a display sort: not found

B21: design_597_f3dcd2b3-c7aa-4b15-88bc-bbb8d01a18cd_1491_dldesign_0_cycle1_af2pred (protein)
chain: DEGEKLKKEFKEEIEEVAKEAKELVKEGVSPKVAARLVENTAEVLIKEAEKHKEGEEIKKAVKEEAEKKKEEILKL
  binding in a display sort: not found

B22: design_597_f3dcd2b3-c7aa-4b15-88bc-bbb8d01a18cd_2262_dldesign_0_cycle1_af2pred (protein)
chain: AEAEEALKAAKAAAAKAKEAADAAIADPATKAAGEKAKKLIEAREKKAEANASDVRVLQSAVEFFNHMAAALKKILA
  binding in a display sort: not found

B23: design_597_f3dcd2b3-c7aa-4b15-88bc-bbb8d01a18cd_627_dldesign_0_cycle1_af2pred (protein)
chain: MYKELAENYRKGVRALSRRYRLRAELDPAKAAEYGAEATRERDKLFNASPEEVKKAAEEWAKEEAAVAAEAAALAAAA
  binding in a display sort: not found

B24: design_597_f3dcd2b3-c7aa-4b15-88bc-bbb8d01a18cd_1339_dldesign_0_cycle1_af2pred (protein)
chain: AEAEKYKKEAEKALKELEEIAKKYPSSTKIQANYESAKEYFEHNEQAAKLNPEKAAEAYKKAYEYAKRKLEEAKKIAEELEKKE
  binding in a display sort: not found

B25: design_597_f3dcd2b3-c7aa-4b15-88bc-bbb8d01a18cd_2336_dldesign_0_cycle1_af2pred (protein)
chain: AQAAKVAAALAAAEKRLAISTARAKELAKKNPQAGYEYMEIRTDHMAAALAKVDPAAGAEVKARGAALAAEIKA
  binding in a display sort: not found

B26: design_597_f3dcd2b3-c7aa-4b15-88bc-bbb8d01a18cd_925_dldesign_0_cycle1_af2pred (protein)
chain: HKEENEAMKEILDEFNEAGRKMQEYVKAGKLEEAKKALEEEAKKMLEIGKKAGENALELAEELVEEARRNLEKAIEAAK
  binding in a display sort: not found

B27: design_598_15ab41e9-cad4-4381-8935-81f74b313fe8_127_dldesign_0_cycle1_af2pred (protein)
chain: SAMDLLLEILDYNDEALKAAKEGNKEEMEKYIKKAFEIAEELGKKYGPEAEERAKRYVEKAKKEAEEIYKK
  binding in a display sort: not found

B28: design_597_f3dcd2b3-c7aa-4b15-88bc-bbb8d01a18cd_2160_dldesign_0_cycle1_af2pred (protein)
chain: NATEIYREGREKAKELAKKGGKLVKDGEEFARRLVAAANTYFADPEEGEKQLDELIKEAEKESPEAAKIAKEVLKAAKEYLKKLDEEG
  binding in a display sort: not found

B29: design_597_f3dcd2b3-c7aa-4b15-88bc-bbb8d01a18cd_1493_dldesign_0_cycle1_af2pred (protein)
chain: AEAERARREAALAEAERRAAELIFAAVDEGTKVSNEEAAKVMEETRARIEALMDETGAAYDPERAAEIRDRATATMTRLAESYK
  binding in a display sort: not found

B30: design_597_f3dcd2b3-c7aa-4b15-88bc-bbb8d01a18cd_1536_dldesign_0_cycle1_af2pred (protein)
chain: SGANAAQEARAEYTAAKQLAKINKKDKEKAAKLLEEAYKKVEELAKKADEEGKKIAEKYAKELKELAKKYLKE
  binding in a display sort: not found

B31: design_597_f3dcd2b3-c7aa-4b15-88bc-bbb8d01a18cd_2357_dldesign_0_cycle1_af2pred (protein)
chain: NEEIKAKQLAGRLEALADSLKSAAEKAAKETKDPEKAKKLKEIAKEAEKAVEEAKKKIKEGKAEEAYKEGKEKVEKAKKEVEKIAKE
  binding in a display sort: not found

B32: design_597_f3dcd2b3-c7aa-4b15-88bc-bbb8d01a18cd_2339_dldesign_0_cycle1_af2pred (protein)
chain: AKALRYAGRAEIYMELAETAAKLAIEAAKKDPAEGKKYLEKMKEKVKKAVELAEKADPALAKEYEAKGKELIEKAEKAIKAQIEKA
  binding in a display sort: not found

B33: design_597_f3dcd2b3-c7aa-4b15-88bc-bbb8d01a18cd_2297_dldesign_0_cycle1_af2pred (protein)
chain: MEEAEKLLKKAEEAAKKGDAETAKKLAEELRELSKKEKDKEKAAAYSEAAFEAKGYAFLAEIKQEKKKELE
  binding in a display sort: not found

B34: design_597_f3dcd2b3-c7aa-4b15-88bc-bbb8d01a18cd_1020_dldesign_0_cycle1_af2pred (protein)
chain: GHSEEGKEISEKIREISRIAKEAGKEIKKYPGGEELMKELGETRDKAIDEAAEGGLEEAKKALEKVKKAAKELLKKAKA
  binding in a display sort: not found

B35: design_597_f3dcd2b3-c7aa-4b15-88bc-bbb8d01a18cd_2241_dldesign_0_cycle1_af2pred (protein)
chain: EAAAIAKEAAAVAEEAAKKEEDPGKAEALKKAAKRIKAAAAGTKFEIASAVASAAEQAEWVGYPKEVVDKLEAKAEKIEKA
  binding in a display sort: not found

B36: design_598_15ab41e9-cad4-4381-8935-81f74b313fe8_205_dldesign_0_cycle1_af2pred (protein)
chain: DFKAKADAEATLERAEQAEKAAKKIGEELAKLAEEAKKLAEAGLKSDDPEKREALTKAARELLKELQKLGKEKKEK
  binding in a display sort: not found

B37: design_597_f3dcd2b3-c7aa-4b15-88bc-bbb8d01a18cd_2077_dldesign_0_cycle1_af2pred (protein)
chain: EIKKLAAEAFDYYYEAKAMADALKADKNGKEAAKKIEELAKKIKEYGKKILETKDLKEAKKLYEEAKKLYEEAVKIFDEFAK
  binding in a display sort: not found

B38: design_598_15ab41e9-cad4-4381-8935-81f74b313fe8_72_dldesign_0_cycle1_af2pred (protein)
chain: SELVKKASDLYRELVRKAREVAEKAGKAGDPEEAKKLAGDAVWAAQENVEEGIKIAKELGKKTGVEKEVEEFIKLMKEYAKALEEVSN
  binding in a display sort: not found
